Experimental data from PubChem BioAssay AID588474 (The Scripps Research Institute Molecular Screening Center, 2011).
Values without a mark were called inactive. Activity calls are given as the source filed them.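 The calls were made as follows: active = inhibition of at least 75% in the gel-based probe competition assay; inactive = inhibition below 75%.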

Molecular target: Platelet-activating factor acetylhydrolase (Mus musculus) (UniProt Q60963)
Test: recombinant plasma PAF acetylhydrolase inhibition – biochemical, gel-based competitive ABPP, fluorescence, orthogonal assay, late-stage follow-up (AID 588474)
Conditions: recombinant mouse pPAFAH, FP-Rh fluorescence, at 5 µM, hits give high values

Chain of Platelet-activating factor acetylhydrolase (Mus musculus) (Q60963 whole entry, looked up): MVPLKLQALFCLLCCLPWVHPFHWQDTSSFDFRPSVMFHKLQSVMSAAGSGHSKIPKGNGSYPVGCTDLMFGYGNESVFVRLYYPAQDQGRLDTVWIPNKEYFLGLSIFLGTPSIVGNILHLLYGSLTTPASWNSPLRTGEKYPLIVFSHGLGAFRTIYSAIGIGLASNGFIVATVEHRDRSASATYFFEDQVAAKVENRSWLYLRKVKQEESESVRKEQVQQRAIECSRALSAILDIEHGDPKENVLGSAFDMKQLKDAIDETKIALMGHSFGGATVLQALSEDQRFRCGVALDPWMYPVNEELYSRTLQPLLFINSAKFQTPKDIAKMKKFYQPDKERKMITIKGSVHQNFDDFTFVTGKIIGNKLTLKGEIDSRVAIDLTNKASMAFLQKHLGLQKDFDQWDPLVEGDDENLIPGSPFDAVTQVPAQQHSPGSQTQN

Row | SMILES | inhibition
1 | Cc1cccc(NS(=O)(=O)c2ccc3[nH]c(=O)oc3c2)c1C | 17%
2 | CCOC(=O)N1CCC(NC(=O)CC2C(=O)NCCN2Cc2ccccc2F)CC1 (centres undefined) | 10%
3 | Cc1cccc(C2=NN(c3ccc(Br)cc3)[C@@H](C(=O)N3CCOC3=O)[C@@H]2c2ccccc2)c1 | 18%
4 | COc1cc(OC)c(NC(=O)CCNS(=O)(=O)c2ccc3c(c2)oc(=O)n3C)cc1Cl | 6%
5 | Cn1c(=O)oc2cc(S(=O)(=O)Nc3ccc(F)cc3)ccc21 | 24%
6 | O=C(Oc1ccc(-c2ccccc2)cc1)N1CCOCC1 | 98% (active)
7 | CCCCOC(=O)Nc1nnc(CCc2ccccc2)s1 | 22%
8 | Cc1cc(/C=C(\C#N)C(=O)NCC2CCCO2)c(C)n1-c1ccc(Cl)cc1 (centres undefined) | 9%
9 | COc1cccc(NC(=O)Nc2cc(C(=O)NCC3CCCO3)ccc2N2CC3CC(C2)c2cccc(=O)n2C3)c1 (centres undefined) | 18%
10 | Cc1ccc(NS(=O)(=O)c2ccc3[nH]c(=O)oc3c2)c(C)c1 | 18%
11 | CCc1ccc(NC(=O)Nc2cc(C(=O)NCC3CCCO3)ccc2N2CC3CC(C2)c2cccc(=O)n2C3)cc1 (centres undefined) | 8%
12 | O=C(Oc1ccnc2cc(Cl)ccc12)N1CCOCC1 | 22%
13 | O=C(Oc1ccc(-c2ccccc2)cc1)N1CCCCC1 | 79% (active)
14 | CCOCCCNC(=O)c1ccc(N2CC3CC(C2)c2cccc(=O)n2C3)c(NC(=O)Nc2cccc(OC)c2)c1 (centres undefined) | 21%
15 | COc1cccc(NC(=O)Nc2cc(C(=O)NC(C)C)ccc2N2CC3CC(C2)c2cccc(=O)n2C3)c1 (centres undefined) | 41%
16 | O=C(Oc1nsnc1N1CCOCC1)N1CCCCC1 | 65%
17 | CCCNC(=O)c1ccc(N2CC3CC(C2)c2cccc(=O)n2C3)c(NC(=O)Nc2ccc(CC)cc2)c1 (centres undefined) | 18%
18 | O=C(Oc1nsnc1N1CCCCC1)N1CCOCC1 | 55%
19 | O=C(Oc1nsnc1N1CCOCC1)N1CCOCC1 | 84% (active)
